Source: PubChem BioAssay
Only some compounds are listed: those with a hit (about 7.6% of all), similar ones and a draw of the others.
HCV NS3h FP: HCV NS3 helicase inhibitors, primary screen, biochemical, fluorescence polarization, ChemBridge library; NS3h Cy5-dT15 DNA binding; hit rate 1.6% among 16,000; AID 687043, 2013; inhibition, % at 100 µM;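 active means inhibition above the average over every tested compound plus 3 SD, cut at about 40% in these data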
Cy5 interf NS3h: Cy5 fluorescence quenchers or enhancers, artefact control for HCV NS3 helicase inhibitor project, biochemical, ChemBridge library, Cy5 readout; Cy5-dT15 DNA with NS3h, fluorescence interference; actives lie on both sides; signal over control mean, under 1 quenches; fluorescence interference ratio at 100 µM; hit rate 6% among 16,000; AID 720488, 2013;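 active means compound fluorescence over control fluorescence at most 0.8, a quencher, or at least a set upper limit, an enhancer; inactive means ratio between 0.8 and the set upper limit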
NS3h confirm: HCV NS3 helicase inhibitors, retest, confirmation, biochemical, fluorescence polarization, ChemBridge library. shares compounds with HCV NS3h FP. NS3h binding to Cy5-dT15 DNA. inhibition, % at 100 µM. hit rate 20% among 240. AID 720485, 2013;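 active means percent inhibition of 50% or more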
SSB-DNA FP CB: E. coli SSB-DNA binding inhibitors, counter-screen for HCV NS3 helicase inhibitor project, biochemical, fluorescence polarization, selected ChemBridge compounds | E. coli SSB binding Cy5-dT15 | shares compounds with HCV NS3h FP | inhibition, % at 100 µM | hit rate 40% among 240;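 active means inhibition of at least 50%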;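 further: displacers lower Cy5 polarization so higher inhibition means more SSB displaced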
Target sequence (P0AGE0 whole entry, looked up): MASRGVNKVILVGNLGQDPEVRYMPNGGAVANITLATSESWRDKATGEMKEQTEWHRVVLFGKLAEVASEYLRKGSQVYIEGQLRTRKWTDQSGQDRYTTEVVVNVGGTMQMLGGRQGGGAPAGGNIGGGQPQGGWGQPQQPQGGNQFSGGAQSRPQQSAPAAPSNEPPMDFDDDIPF
Cy5 SSB interf: Cy5 fluorescence interference with SSB-bound oligo, artefact control for HCV NS3 helicase inhibitor project, biochemical, E. coli SSB, selected ChemBridge compounds; hit rate 8% among 240; fluorescence interference ratio at 100 µM; Cy5-dT15/E. coli SSB fluorescence interference; actives lie on both sides; shares compounds with HCV NS3h FP;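 active means fluorescence interference ratio at or above 1.2, signal boosting, or at or below 0.8, signal quenching; inactive means ratio between 0.8 and 1.2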;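 further: ratio of compound well signal to mean negative control signal so 1 means no effect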
Cy5 interf conf: Cy5-DNA-NS3h complex fluorescence interference, confirmation, artefact control for HCV NS3 helicase inhibitor project, biochemical, ChemBridge library | hit rate 44% among 240 | Cy5-dT15 DNA/NS3h fluorescence interference counterscreen | fluorescence interference ratio at 100 µM, hits read low | AID 720489, 2013 | shares compounds with HCV NS3h FP;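 active means fluorescence interference ratio at or below 0.8 quencher or at or above a set limitenhancer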;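 further: ratio of compound fluorescence to mean of negative controls so 1 means no interference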
* hit, by the source's call.

COC(=O)c1cc(=O)[nH]c(Nc2nc3ccccc3o2)n1 was read as HCV NS3h FP -14 and Cy5 interf NS3h 1.1.
`COC(=O)c1cccc(NC(=O)c2ccc[n+]([O-])c2)c1` gave HCV NS3h FP 4 and Cy5 interf NS3h 1.1.
COc1ccc2c(c1)C1C=CCC1C(C(=O)O)N2 (stereo unspecified) was read as HCV NS3h FP 84*, Cy5 interf NS3h 1.2, NS3h confirm 59*, SSB-DNA FP CB 108*, Cy5 SSB interf 1.5* and Cy5 interf conf 0.94.
`Cc1ccccc1N1C(=O)NC(=O)/C(=C\c2ccc(OCc3cccc(C(=O)O)c3)cc2)C1=O` gave HCV NS3h FP 42*, Cy5 interf NS3h 1.1, NS3h confirm 21, SSB-DNA FP CB 68*, Cy5 SSB interf 0.91 and Cy5 interf conf 0.8*.
For COc1ccc(C(=O)CSc2nc3ccccc3c(=O)[nH]2)cc1 the results were HCV NS3h FP 1 and Cy5 interf NS3h 1.1.
Screening Cc1cc(NC(=O)c2ccccc2I)ccc1-c1cc2ccccc2oc1=O returned HCV NS3h FP 14 and Cy5 interf NS3h 1.
Screening O=C(/C=C/c1ccc(Cl)cc1)Nc1ccc2c(c1)OCO2 returned HCV NS3h FP 14 and Cy5 interf NS3h 0.92.
Screening O=P(O)(Oc1cccc(Cl)c1)Oc1cccc(Cl)c1 returned HCV NS3h FP -1 and Cy5 interf NS3h 1.
For O=C(Nc1ccc(F)c([N+](=O)[O-])c1)c1ccc2ccccc2c1 the results were HCV NS3h FP 39, Cy5 interf NS3h 0.73*, NS3h confirm 40, SSB-DNA FP CB 50*, Cy5 SSB interf 0.7* and Cy5 interf conf 0.78*.
Screening O=C(Cc1ccccc1)NC(NC(=S)Nc1ccccc1Cl)C(Cl)(Cl)Cl (stereo unspecified) returned HCV NS3h FP 1 and Cy5 interf NS3h 1.1.
`CC(=O)N1CCN(c2ccc(NC(=O)c3ccccc3Br)cc2)CC1` gave HCV NS3h FP 24 and Cy5 interf NS3h 0.94.
For CCc1cc(C)cc(OCCn2cc(C=C3C(=O)NC(=S)NC3=O)c3ccccc32)c1 the results were HCV NS3h FP -11 and Cy5 interf NS3h 1.
`COc1ccc(-c2cc(C(=O)Nc3ccccc3C)c3ccccc3n2)cc1` gave HCV NS3h FP 3 and Cy5 interf NS3h 0.98.
For Nc1c(Cl)cc(N2C(=O)C=CC2=O)cc1Cl the results were HCV NS3h FP 54*, Cy5 interf NS3h 0.96, NS3h confirm 62*, SSB-DNA FP CB 15, Cy5 SSB interf 0.9 and Cy5 interf conf 0.88.
